# This is a sample that favours compounds with a hit; in the whole collection about 5.9% have one here.
# HSF1 activator: increases HSF-1 driven luciferase reporter signal | NIH3T3-HGL HSF-1 luciferase reporter, MG132, 8 h; 100% = twice DMSO control signal | activation, % at 9 µM | hit rate 1.7% among 300,000;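 active means mean replicate activation of at least 50% with a set share of replicates each reaching 50%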;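 further: 0% = median of the neutral control wells and 100% = twice that signal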
# AHR activator: activates the human aryl hydrocarbon receptor; hit rate 2.5% among 320,000; AHR-responsive luciferase reporter cells, luminescence; activation, % at 5 µM; in the data active means activation above about 47%;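 further: 0% = vehicle wells and 100% = reference agonist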
# HSF1 inh: HSF1 inhibition | activity change, negative = inhibition, % at 7.5 µM (by protocol) | AID 2098 | hit rate 0.77% among 300,000 | NIH3T3-HGL HSE-luciferase, MG132-induced, luminescence 8 h; hits give low values;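 active means more than half of replicate wells show activity change below -50%, luminescence cut by over half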;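 further: luciferase reports HSF-1 transcriptional activity via heat shock element; 0% = median of DMSO wells and -100% = zero luminescence signal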
# FXN GAA850 act: activators of GAA850 frataxin (FXN) promoter; HEK293 lucGAA850 FXN promoter luciferase reporter, 24 h; percent of 10 µM SAHA response; hit rate 0.56% among 360,000; activation, % at 6 µM;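 active means activation above the average of all compounds screened plus 3 SD, cutoff fixed separately per campaign, cut at about 7.5% in these data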;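 further: 0% = DMSO wells and 100% = 10 µM SAHA wells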
# DAX1 inh: NR0B1 (DAX1) inhibition | P51843 | HEK293 Gal4-DAX1 luciferase reporter, luminescence | inhibition, % at 6.75 µM | hit rate 0.99% among 340,000;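 active means inhibition above the mean over all tested compounds plus 3 SD, cut at about 4.2% in these data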;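 further: 0% = DAX1-transfected cells with DMSO and 100% = empty-vector control cells with DMSO; inhibition shows as a rise in luminescence from relieved DAX1 repression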
# Target sequence (P51843 207-470 limits assumed): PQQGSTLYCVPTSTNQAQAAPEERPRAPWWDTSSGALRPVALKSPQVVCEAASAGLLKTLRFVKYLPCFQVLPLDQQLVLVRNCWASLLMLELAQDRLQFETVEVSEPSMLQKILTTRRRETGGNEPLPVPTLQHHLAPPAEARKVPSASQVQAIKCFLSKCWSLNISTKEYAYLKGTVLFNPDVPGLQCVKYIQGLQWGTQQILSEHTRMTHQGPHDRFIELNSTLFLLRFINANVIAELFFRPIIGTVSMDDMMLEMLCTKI
# HSP90 refold inh: blocks HSP90-mediated luciferase refolding in reticulocyte lysate; hit rate 0.91% among 290,000; Rabbit reticulocyte lysate, luciferase refolding luminescence, 3 h; inhibition, % at 5.6 µM;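 active means inhibition above the screen-wide mean plus 3 SD, computed separately per campaign, cut at about 16% in these data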;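 further: 0% = DMSO wells and 100% = 60 µM geldanamycin wells; inhibitors lower the luminescence because luciferase stays unfolded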
# Numbers without * were called inactive; ? = inconclusive; nt = not tested or not shown.
SMILES,HSF1 activator,AHR activator,HSF1 inh,FXN GAA850 act,DAX1 inh,HSP90 refold inh
Nc1ccc2nc(-c3cccnc3)[nH]c2c1,26,13,-5,0,0,2
OC(CNCC#Cc1ccccc1)c1ccccc1 (stereo not given),-7,0,-1,0,-1,1
O=[N+]([O-])c1ccccc1-c1cc(-c2ccccc2O)n[nH]1,23,23,19,8,1,-3
OCCN(CCO)c1cc2c3ccccc3ccc2c2ccccc12,nt,nt,nt,3,-2,nt
COc1ccc(OCc2cc(C(=O)N3CCCC(OC)C3)no2)c2ccccc12 (stereo not given),49,36,20,7,2,-4
CSc1ccc(C(=O)N2CCC(CCC(=O)NCc3ccc(F)cc3)CC2)cc1,2,nt,-2,-2,1,8
COc1cc(OC)c(C(=O)O/N=C(\N)c2ccccc2)cc1OC,17,78*,0,1,1,-4
COc1ccccc1-c1ccc(SCC(=O)Nc2cc(C)on2)nn1,60*,0,39,2,0,3
Cc1nc(C)c2c(=O)cc(-c3ccccc3)[nH]c2n1,15,1,-6,-4,-2,-4
CC1CCCCN1C(=O)c1c(Cl)cnn1C (stereo not given),nt,nt,nt,0,2,-2
COc1cccc(CNc2ccc(N3CCCCC3)cc2)c1OC,nt,1,nt,-2,0,-2
Cc1cccc(N/C=C/C(=C(C#N)C#N)N(C)C)c1,6,48*,-9,-1,0,-1
Cc1ccc(NC(=O)c2cc3ccccc3cc2O)cc1,4,36,3,4,4.5*,0
O=C(Nc1ccc2c(c1)OCO2)c1cccs1,33,88*,14,5,1,-1
CCN(CC)CCN1C(=O)/C(=C\c2ccc(Cl)c([N+](=O)[O-])c2)SC1=Nc1ccc(OC)cc1,43,-1,61,0,-1,4
O=C(COCc1cc(-c2ccc3c(c2)OCO3)on1)Nc1cccnc1Cl,-7,2,-6,1,0,0
Nc1c(Cl)c(Cl)nc(C(=O)N/N=C/c2ccco2)c1Cl,6,53*,-5,1,-1,-4
O=C1COc2ccc(S(=O)(=O)N3CCC(C(=O)NCc4ccc(F)cc4)CC3)cc2N1,0,0,-6,1,-1,4
N#CC(CO)(Cc1ccc(OC(F)F)cc1)c1nc2ccccc2[nH]1 (stereo not given),72*,3,46,3,1,0
COCCCNC(=O)CCc1c(C)c2cc3c(C)coc3cc2oc1=O,17,5,-8,0,1,-2
CCC(=O)N1c2ccc(C)cc2C2=NNC(=S)NC21O (stereo not given),-22,62*,-14,0,2,3
COc1ccc(C(=O)Nc2ccccc2C(=O)Nc2ccncc2)cc1,29,61*,14,3,0,3
Cc1ccc2c(c1)Oc1ccccc1C=C2C(=O)O,-13,0,-5,0,4.3*,-1
Cc1ccc(C)c(N2N=C(C(=O)OCc3nnc(-c4ccccc4Br)o3)CCC2=O)c1,nt,nt,nt,-1,2,nt
Oc1ccc(-c2nc3ccccc3s2)cc1,34,55*,20,3,1,9
SMILES,HSF1 activator,AHR activator,HSF1 inh,FXN GAA850 act,DAX1 inh,HSP90 refold inh
C/C=C1\COC(C(=O)NCc2ccncc2)(C(F)(F)F)C=C1C=C1CCCCC1 (stereo not given),63*,3,31,1,0,nt
CCOC(=O)c1cc(-c2ccc3c(c2)OCCO3)n[nH]1,36,1,15,5,5.8*,6
CC1CCc2c(sc(NC(=O)c3ccc(Cn4cc([N+](=O)[O-])cn4)o3)c2C#N)C1 (stereo not given),11,31,-2,0,0,3
CC(=O)c1ccc(OCC(=O)Nc2ccccc2C(=O)NC2CC2)cc1,0,15,10,0,1,-2
CC(Sc1nc(NC(C)(C)C)nc(N(C)C)n1)C(=O)Nc1ccccc1 (stereo not given),29,1,9,3,-1,-5
O=C(CSc1nnc(NC(=O)C2CC(=O)N(c3ccc(F)cc3)C2)s1)NCC1CCCO1 (stereo not given),0,6,-3,0,0,-6
O=C(NC1CCCCCCC1)c1ccc2c(c1)OCO2,?,69*,33,3,1,9
CCC(=O)N(C)C[C@H]1Oc2cc(-c3cccnc3)ccc2S(=O)(=O)N([C@H](C)CO)C[C@H]1C,nt,nt,nt,0,2,nt
Cc1ccc(OCC(=O)NCCCNC(=O)c2ccccn2)cc1,15,4,2,-1,0,1
CN(/C(=N\S(=O)(=O)c1ccccc1)c1ccccc1)c1ccc(O)cc1,59*,6,12,3,-1,2
CC(C)Oc1ccc(C(=O)O)c(C(=O)O)c1,-4,-4,2,2,1,5
Oc1cccc2c3c(oc12)CCCC3,-4,1,-1,1,nt,nt
CCOC(=O)Cn1c(=O)cc(C)c2ccccc21,19,-1,1,0,4.5*,1
O=C(Nc1ccccc1N1CCOCC1)[C@@H]1O[C@H](CO)[C@H](O)[C@H](O)[C@H]1O,nt,nt,nt,-1,nt,nt
Cc1c(C#N)c(N=CN(C)C)c(C(=O)c2ccccc2)n1-c1ccccc1,8,2,-3,1,0,1
O=C(NNC(=O)c1csc(-c2cnccc2C(F)(F)F)n1)c1ccc(C(F)(F)F)cc1,-1,15,0,1,nt,2
CCCCCCc1nc2nc(Cl)c(Cl)nc2[nH]1,nt,nt,nt,-1,0,nt
COC(=O)Cc1nnc(Nc2cccc(C)c2)c2ccccc12,-16,61*,-13,0,1,4
Cc1nc2scc(-c3ccc(Cl)cc3)c2c(=O)n1N,94*,15,68,0,-1,1
COc1cccc(Nc2nc(-c3ccc(O)cc3)cs2)c1,38,54*,2,-2,0,0
CCOC(=O)N1CCN(C(=O)c2cc(-c3ccc(OCC)cc3)nc3ccccc23)CC1,79*,25,34,-7,-2,0
O=C(CSc1nc2ccccc2c(=O)n1CCCO)NCc1ccccc1,-21,-1,-6,2,-1,-2
CCN(CC)C(=O)c1cc(-c2ccccc2OC)on1,-8,48*,8,0,0,-4
S=C(NCc1ccccn1)Nc1ccccc1Cl,63*,13,36,4,1,-1
Cc1cc(Nc2ccc(F)cc2F)n2nc(C)nc2n1,1,0,-2,-1,4.9*,-3
COCCNC(=O)c1cc2c3ccccc3n(C)c2s1,3,49*,1,2,0,-1
O=C(O)CSc1cc(NS(=O)(=O)c2ccc(Cl)cc2)c2ccccc2c1O,16,50*,3,-2,-1,14

# Source: PubChem (several laboratories)
